The supplement of paper PMC9801561
± gives the standard deviation of the averaged measurements.

Legend:
[1] = system: Escherichia coli Nissle 1917; assay: area under OmniLog respiration curve over 48 h (OmniLog units x h); higher = more growth / nutrient utilisation; extreme values may be limits of the assay; conditions: incubation: 48 h, 37 °C
[2] = system: Escherichia coli Nissle 1917; assay: DuctApe activity index of respiration/growth curve (0 no growth to 9 maximum) (index 0-9); higher = more growth / nutrient utilisation, active = 3 or more; extreme values may be limits of the assay; conditions: incubation: 48 h, 37 °C
[3] = nutrient role: C-Source, carboxylic acid
[4] = nutrient role: sole sulfur source (pyruvate carbon)
[5] = nutrient role: N-Source, inorganic
[6] = nutrient role: C-Source, carbohydrate
[7] = nutrient role: sole phosphorus source (pyruvate carbon)
[8] = nutrient role: sole nitrogen source (pyruvate carbon)
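Throughout, for DuctApe activity index of respiration/growth curve (0 no growth to 9 maximum): biolog PM4 phosphorus and sulfur plates, tetrazolium violet dye reduction read in the OmniLog every 15 min, kinetic curves scored by DuctApe, each plate run in triplicate.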

O=C(O)[C@H]1OC(O)[C@H](O)[C@@H](O)[C@H]1O (stereo partly drawn) [D-Galacturonic acid]
area under OmniLog respiration curve [1, 3]: 10200 ± 880 | DuctApe activity index [2, 3]: 9 (active)

N[C@@H](CSC[C@H](N)C(=O)O)C(=O)O [Lanthionine]
area under OmniLog respiration curve [1, 4]: 7490 ± 330 | DuctApe activity index [2, 4]: 8 (active)

N [Ammonia]
area under OmniLog respiration curve [1, 5]: 8190 ± 1000 | DuctApe activity index [2, 5]: 8.33 (active)

N[C@@H](CS)C(=O)NCC(=O)O
area under OmniLog respiration curve [1, 4]: 6960 ± 77 | DuctApe activity index [2, 4]: 7 (active)

O=NO [Nitrite]
area under OmniLog respiration curve [1, 5]: 122 ± 150 | DuctApe activity index [2, 5]: 0.667 (inactive)

COC(=O)C(C)=O [Methylpyruvate]
area under OmniLog respiration curve ([1]; nutrient role: C-Source, ester): 8530 ± 550 | DuctApe activity index ([2]; nutrient role: C-Source, ester): 8.33 (active)

CC(=O)N[C@@H](CO)[C@@H](O)[C@H](O)[C@H](O)CO [N-Acetyl-D-Glucosaminitol]
area under OmniLog respiration curve [1, 6]: 4.72 | DuctApe activity index [2, 6]: 0 (inactive)

Cc1cn([C@H]2C[C@H](O)[C@@H](COP(=O)(O)O)O2)c(=O)[nH]c1=O [Thymidine 5`-Monophosphate]
area under OmniLog respiration curve [1, 7]: 8850 ± 380 | DuctApe activity index [2, 7]: 8.67 (active)

O=C(CO)[C@@H](O)[C@H](O)[C@@H](O)C(=O)O [5-Keto-D-Gluconic acid]
area under OmniLog respiration curve [1, 3]: 118 ± 140 | DuctApe activity index [2, 3]: 0 (inactive)

O=c1cc[nH]c(=O)[nH]1 [Uracil]
area under OmniLog respiration curve [1, 8]: 103 ± 170 | DuctApe activity index [2, 8]: 0 (inactive)

COC(=O)[C@@H](C)O [D-Lactic acid Methyl Ester]
area under OmniLog respiration curve ([1]; nutrient role: C-Source, ester): 7990 ± 370 | DuctApe activity index ([2]; nutrient role: C-Source, ester): 8 (active)

OC[C@H]1OC(O)[C@H](O)[C@@H](O)[C@@H]1O (stereo partly drawn) [a-D-Glucose]
area under OmniLog respiration curve [1, 6]: 7320 ± 620 | DuctApe activity index [2, 6]: 7.67 (active)

CC(O)(CC(=O)O)C(=O)O (configuration not stated) [Citramalic acid]
area under OmniLog respiration curve [1, 3]: 4.72 | DuctApe activity index [2, 3]: 0 (inactive)

CO[C@@H]1O[C@H](CO)[C@H](O)[C@H](O)[C@H]1O [b-Methyl-D-Galactoside]
area under OmniLog respiration curve [1, 6]: 6290 ± 550 | DuctApe activity index [2, 6]: 7 (active)

CC1OC(O)C(O)C(O)C1O [L-Fucose]
area under OmniLog respiration curve [1, 6]: 7650 ± 700 | DuctApe activity index [2, 6]: 7.67 (active)

N[C@@H](CCC(=O)N[C@@H](CS)C(=O)NCC(=O)O)C(=O)O [Glutathione]
area under OmniLog respiration curve [1, 4]: 1690 ± 30 | DuctApe activity index [2, 4]: 5 (active)

CCCCS(=O)(=O)O [Butane Sulfonic acid]
area under OmniLog respiration curve [1, 4]: 7820 ± 190 | DuctApe activity index [2, 4]: 8 (active)

C/C=C/C=C/C(=O)O [Sorbic acid]
area under OmniLog respiration curve [1, 3]: 7.09 ± 4.1 | DuctApe activity index [2, 3]: 0 (inactive)

N[C@H](COP(=O)(O)O)C(=O)O [O-Phospho-D-Serine]
area under OmniLog respiration curve [1, 7]: 9260 ± 670 | DuctApe activity index [2, 7]: 8.67 (active)

NC(N)=O
area under OmniLog respiration curve [1, 8]: 4.72 | DuctApe activity index [2, 8]: 0 (inactive)

Cc1c[nH]c(=O)[nH]c1=O [Thymine]
area under OmniLog respiration curve [1, 8]: 67 ± 110 | DuctApe activity index [2, 8]: 0 (inactive)
